The values that follow come from PubChem BioAssay AID1851 (National Center for Advancing Translational Sciences (NCATS), 2009).

SMILES strings stand for the structures. In all, about 16,000 compounds went through this assay and about 5,700 (36%) were called active. Roughly 24% stayed inconclusive and do not appear here. Some of the results follow. A number with no mark means an inactive call. Calls come from the whole dose curve; as a rule, active = well fitted curve in the direction sought with a large enough effect; inconclusive = small, poorly fitted or top-dose-only effect, or effect the other way; inactive = no such curve, though single readings can be large or run the other way.
% is set by controls: 0 for no effect and ±100 for the full control effect.

Sequence of Cytochrome P450 1A2 (Homo sapiens) (P05177 whole entry, looked up): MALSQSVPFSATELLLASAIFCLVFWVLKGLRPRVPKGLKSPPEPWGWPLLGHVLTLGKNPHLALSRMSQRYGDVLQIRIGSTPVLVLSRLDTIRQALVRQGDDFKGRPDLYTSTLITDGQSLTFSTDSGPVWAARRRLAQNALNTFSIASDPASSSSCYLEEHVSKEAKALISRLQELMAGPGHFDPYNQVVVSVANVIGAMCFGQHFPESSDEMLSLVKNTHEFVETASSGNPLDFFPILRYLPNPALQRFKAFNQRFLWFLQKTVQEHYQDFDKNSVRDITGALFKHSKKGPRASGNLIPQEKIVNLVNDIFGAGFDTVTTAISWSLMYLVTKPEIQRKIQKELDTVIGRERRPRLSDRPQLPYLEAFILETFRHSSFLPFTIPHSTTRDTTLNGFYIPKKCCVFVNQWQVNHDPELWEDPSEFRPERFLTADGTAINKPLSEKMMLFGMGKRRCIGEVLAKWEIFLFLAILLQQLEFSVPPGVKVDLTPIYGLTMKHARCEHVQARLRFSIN

This assay concerns the target Cytochrome P450 1A2 (Homo sapiens) (UniProt P05177). As to the kind of experiment: Cytochrome panel assay with activity outcomes. The note with it: recombinant CYP, pro-luciferin dealkylation, luminescence, p450-cyp1a2; series mostly up to 57.1 µM; activity, negative = inhibition: at the top concentration.
Turning to `Cc1ccc(C(=O)c2ccc(CC(=O)O)n2C)cc1`, the “activity, negative = inhibition” value is -8.27% [at 25.6 µM]. On the same count and under the same terms, under `CC(=O)OC[C@@H]1O[C@H](C/C=N\O[C@@H]2O[C@H](COC(C)=O)[C@@H](OC(C)=O)[C@H](OC(C)=O)[C@H]2OC(C)=O)C=C[C@@H]1OC(C)=O` stands -3.65% [at 11.4 µM]; under `OC[C@H]1NC[C@@H](O)[C@@H](O)[C@H]1O`, -6.82%.

As to `COCC(=O)Nc1ccc(-c2cn3cccnc3n2)cc1`, the AC50 is 7080 nM (active). As to `COc1ccc2cc3cc(C(=O)NCc4ccc5c(c4)OCO5)oc3nc2c1`, the AC50 was 316 nM (active). As for `Cc1cc(C)cc(C(=N)c2ccccc2Cc2cccc3ccccc23)c1`, the activity, negative = inhibition was -5.4% [at 2.29 µM].

For the molecule `CC(C)C(=O)Nc1cc2c(cc1C(=O)c1ccccc1)OCCO2`, the AC50 was 14100 nM (active).

`CCCC(=O)n1nc(-c2cccnc2)nc1N`: the AC50 was 5010 nM (active). As to `CCCNC(=O)OC[C@@H]1O[C@H](CCO/N=C2\c3cc(OC)ccc3O[C@H](c3cccc(OC)c3)[C@H]2O)C=C[C@@H]1Oc1ccc(OC)cc1`, the activity, negative = inhibition was -14.6% [at 11.4 µM]. `CN(C)CCNCCN`: the “activity, negative = inhibition” value was -0.129% [at 11.4 µM]. Same read-out and setting: with `COc1ccc(-c2noc(C3CCCN(C(=O)c4ccccc4OC)C3)n2)cc1OC` (stereo not drawn) the figure was -31.5%; with `O=C(O)[C@@H](Cc1c[nH]c2ccccc12)C(=O)NO`, -20.4% [at 11.4 µM].

For `Cn1sc(NC(=O)c2ccccc2Cl)nc1=O`, the “activity, negative = inhibition” value is -20.9%.

In the case of `CN(C)c1nc(-c2cccc(NS(C)(=O)=O)c2)nc2ccccc12`, the AC50 is 501 nM (active).

As to `CCCc1ccc(-c2cc(C(=O)NN3CCOCC3)c3ccccc3n2)cc1`, the “activity, negative = inhibition” value is -12.5%. For `COc1ccc(NC(=O)c2ccc(COc3ccccc3)o2)cc1`, the concentration at half-maximal activity (AC50) was 2510 nM (active). Take `CO[C@@H](NC(N)=O)C(=O)O`: the activity, negative = inhibition is -6.36% [at 2.29 µM].

Turning to `C/C(=N\[N+](C)(C)C)c1ccc(C)c(C)c1`, the “activity, negative = inhibition” value was -16.9% [at 2.29 µM]. For the molecule `NCCCCCc1nnc(SCc2ccc(Cl)cc2Cl)o1`, the AC50 is 11200 nM (active).

For `COc1ncc2nc(-c3ccc(Cl)cc3)c(=O)n(-c3ccccc3)c2n1`, the AC50 is 1580 nM (active). As for `COc1ccc(C(=O)N2CCC3(CC2)CCN(C(c2ccccc2)c2ccccc2)CC3)cc1`, the “activity, negative = inhibition” value is -14.1%.

`CCC(=O)Nc1cc2c(cc1C(=O)c1ccccc1)OCCO2`: the AC50 is 25100 nM (active). In the case of `O=S(=O)(O)[C@@H](c1ccccc1)[C@@H](O)c1ccccc1`, the activity, negative = inhibition was -13.9% [at 2.29 µM]. As to `COc1cccc(-c2nccc(NCc3cccc(C)c3)n2)c1`, the AC50 was 316 nM (active). Still for that read-out and setting: under `CCOC(=O)c1ccc(N)cc1` stands 2000 nM (active); under `COc1cccc(-c2ccc3ncnc(NCc4cccnc4)c3c2)c1`, 251 nM (active). Consider `O=C(NCc1cccnc1)c1sc2cc(Cl)ccc2c1Cl`, for which the AC50 is 1000 nM (active).

For the molecule `COc1cc(C(=O)NCC(c2cccnc2)N2CCN(C)CC2)cc(OC)c1OC` (stereo not drawn), the AC50 is 20000 nM (active).

Take `COc1ccccc1CNC(=O)Cn1nnc(-c2ccncc2)n1`: the AC50 was 12600 nM (active). Regarding `COc1ccc(-n2c(SC)nc(O)c(Cc3ccccc3)c2=O)cc1`, the “activity, negative = inhibition” value was -1.57%. `Cc1cccc(C(=O)N/N=C/c2ccc(OCC(=O)N3CCCCC3)cc2)c1`: the “activity, negative = inhibition” value was -9.71%. With `CSc1ccc2nnc(-c3cccc(F)c3)n2n1`, the AC50 was 3160 nM (active).

Turning to `CO[C@@H]1COC(=O)[C@H]2CCCN2C(=O)[C@@H](C)COC(=O)CCC[C@H]1C`, the activity, negative = inhibition was 6.36% [at 11.4 µM].

In the case of `FC(F)(F)c1cc(C(F)(F)F)c2ccc(N/N=C/c3cccc(Cl)c3)nc2n1`, the AC50 is 2510 nM (active). On to `COc1ccc(C(=O)n2nc(-c3ccccc3)nc2SC)cc1`, for which the concentration at half-maximal activity (AC50) was 562 nM (active).

Consider `CCC(=O)n1nc(-c2ccc(OC)cc2)nc1N`, for which the AC50 is 2000 nM (active). For the molecule `O=C(O)c1cc(=O)cc(C(=O)O)[nH]1`, the “activity, negative = inhibition” value is 2.72%. On to `COCc1nnc(NC(=O)CC(c2ccccc2)c2ccccc2)s1`, for which the “activity, negative = inhibition” value was 7.41%. With `COc1ccccc1-c1ccc2ncnc(N(C)C)c2c1`, the AC50 was 1260 nM (active). `CO[C@H]1COC(=O)CCC[C@@H](C)[C@H](OC)COC(=O)[C@H]2CCCN2C(=O)C/C=C\[C@@H]1C`: the activity, negative = inhibition was -4.29% [at 11.4 µM]. Take `CC(C)(N)C(=O)N[C@@H]1C(=O)N2[C@@H]1SC(C)(C)[C@H]2C(=O)O`: the activity, negative = inhibition is 4.41% [at 2.29 µM].

`COc1ccc(/C=N/n2c(-c3cccs3)n[nH]c2=S)cc1`: the AC50 is 631 nM (active). On to `Cc1ccccc1C(C(=O)NC1CCCC1)N(C(=O)Cc1cccs1)c1ccc2c(c1)OCCO2` (stereo not drawn), for which the “activity, negative = inhibition” value is -11%. As usually defined, the AC50 is the midpoint of the concentration-response curve, whichever way the signal moves. For the molecule `O=C(c1ccccc1)N1CCSC1=S`, the AC50 is 14100 nM (active). Still for that read-out and setting: under `COC(=O)c1[nH]c2cccc(OC)c2c1NC(=O)CN(C)CC1OCCO1` stands 14100 nM (active). Turning to `CN(C)CC(C)(C)CN1c2ccccc2Sc2ccccc21`, the activity, negative = inhibition was -17.7% [at 11.4 µM]. Still for that read-out and setting: with `COCC(=O)N1CCC[C@@]2(CCN(Cc3ccc(C#N)cc3)C2)C1` the figure was 0.305%. Turning to `COc1ccccc1-c1ccc2ncnc(NCc3cccnc3)c2c1`, the AC50 was 794 nM (active). Turning to `NCCS(=O)O`, the “activity, negative = inhibition” value is -5.92%. For `O=C(O)C[C@H](Cc1ccc2c(c1)OCO2)C(=O)O`, the activity, negative = inhibition is -20% [at 11.4 µM]. Regarding `Oc1cc(O)cc(/C=C\c2ccc(O)c(O)c2)c1`, the AC50 is 5010 nM (active).

For `O=C(O)C1CCN(c2ncccn2)CC1`, the AC50 entry is “inactive”. As for `COc1cc(OC)c(C#N)c(S(=O)(=O)Cc2ccccc2)c1`, the AC50 is 15800 nM (active).

With `COc1cccc(Nc2ncc3nc(C)c(=O)n(Cc4cccs4)c3n2)c1`, the AC50 was 2510 nM (active).

With `CN(CC(=O)O)Cc1c[nH]c2ccccc12`, the activity, negative = inhibition was -14.8% [at 11.4 µM]. For `CCOC(=O)c1cc(-c2ccccc2)sc1NC(=O)C(C)(C)C`, the “activity, negative = inhibition” value is -12.1%.

Take `CCOc1ccc(N2C(=O)/C(=C/c3cc(OC)c(OC)c(OC)c3)N(CC(=O)OC)C2=S)cc1`: the “activity, negative = inhibition” value is 12.3%. On the same count and under the same terms, with `Cc1cccc(Nc2cc(Cl)nc(SCC(=O)O)n2)c1C` the figure was 0.128%.
